Consider 94 compounds from PubChem BioAssay AID463195 (Sanford-Burnham Center for Chemical Genomics, 2010).

Each structure is given as a SMILES string. Screen size: about 330,000 compounds; about 4,600 (1.4%) were called active. The full list was thinned out, with actives kept by preference. Values without a mark were called inactive.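 Rule for the calls: active = inhibition of 40% or more at the single tested concentration; inactive = the rest.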

A short description of the assay: growth inhibitors of isogenic TIM10 control yeast, primary screen, counter-screen for tim10-1 yeast inhibitor project, luminescence, uHTS (AID 463195).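 Note: wild-type TIM10 isogenic control strain grown at permissive 25 °C; 0% = DMSO yeast wells and 100% = minimal medium wells without yeast.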 The note with it: S. cerevisiae TIM10 strain growth, BacTiter-Glo luminescence, 24 h; at 10 µM; active compounds read high.
On to `COC(=O)c1sccc1NC(=O)CSc1ccccc1NS(=O)(=O)c1cc(Cl)ccc1Cl`, for which the inhibition (commonly the relative decrease from the control value, in per cent) was 10%.

Regarding `Cc1cc(OCCCC(=O)NCCN2C(=O)S/C(=C\c3cccnc3)C2=O)ccc1Cl`, the inhibition is 38.4%.

As to `COc1cccc(CNC(=O)CCC2CCCN(C(=O)c3ccoc3C)C2)c1` (centres undefined), the inhibition was 10.1%. The figure for `OC(CNCC1CCCO1)Cn1c2ccc(Br)cc2c2cc(Br)ccc21` (centres undefined) is 62.5% (active); for `CCOc1ccc2nc(N(CCCN(C)C)C(=O)c3ccc(C(=O)c4ccccc4)cc3)sc2c1` it is 11.2%; for `NS(=O)(=O)c1ccc(CCNC(=S)Nc2ccc(S(N)(=O)=O)cc2)cc1` it is 1.03%.

`CC(=O)N/C(=C\c1ccc(F)cc1)C(=O)NC(Cc1ccccc1)C(=O)O` (centres undefined): the inhibition was -0.026%. With `CCOc1ccc2nc(N3CCCN(C(=O)Nc4ccccc4C)CC3)c(C#N)cc2c1`, the inhibition was 2.29%. The figure for `CCCn1c(C)cc(-c2csc(NC(=O)CCc3nc4ccccc4c(=O)[nH]3)n2)c1C` is -24.7%. The figure for `Cc1[nH]n(C(N)=S)c(=O)c1N=Nc1ccc(Cl)cc1Cl` is 50.4% (active). `O=C(CSc1ncn[nH]1)N/N=C/c1ccc(F)cc1`: the inhibition was -3.76%. The figure for `Cc1cccc(OCC(=O)Nc2ccc(NC(=O)c3ccco3)c(C)c2)c1` is -8.94%; for `Cc1ccc(NC(=O)CN(C)C(=O)Cn2nnc(-c3ccccc3)n2)cc1` it is 0.534%.

Consider `Cc1[nH]c(=O)c(C(=O)/C=C/c2ccccc2)c2c1CCCC2`, for which the inhibition is 45% (active). Take `CC1CCCCC12NC(=O)N(CC(=O)OCc1c(F)cccc1Cl)C2=O` (centres undefined): the inhibition is 1.25%. Consider `COC(=O)CN(c1cccc(C(C)=O)c1)S(C)(=O)=O`, for which the inhibition was 12.6%. `O=C(/C=C/c1cc2c(cc1Br)OCO2)NCc1ccc(Cl)cc1`: the inhibition was -5.07%.

On to `CCC(CC)C(=O)Nc1c2c(nn1-c1ccc(C)cc1)CS(=O)(=O)C2`, for which the inhibition was 4.97%. With `O=C(N/N=C/c1c[nH]c2ccccc12)c1cc2ccccc2o1` the figure was 49.3% (active); with `CN(c1ccc(O)cc1)c1nc(-c2cccnc2)cs1`, -2.92%; with `COC(=O)C(C)NC(=O)COc1ccc2ccccc2c1` (centres undefined), 4.55%.

Regarding `NS(=O)(=O)c1ccc(NC(=S)NC(=O)c2cccc(Br)c2)cc1`, the inhibition was 19.3%. Consider `CCC1CCC2(CC1)NC(=O)N(CC(=O)Nc1ccc(OC)cc1)C2=O` (centres undefined), for which the inhibition was -4.33%. The figure for `COc1ccc2c(c1)c(C(=O)N/N=C/c1cccs1)c(C)n2C` is 24%; for `COc1cccc2cc(/C(C)=N/NC(=O)c3ccco3)oc12` it is 7.37%; for `CC/S(CC1CC1(Cl)Cl)=N\S(=O)(=O)c1ccc(C)cc1` (centres undefined) it is 0.564%.

As to `Cc1cc2cc(CNC(=O)c3cccs3)ccc2[nH]1`, the inhibition was -0.032%.

For the compound `CC(C)c1ccc2c(c1)c(SC(C)(C)C)c(CC(C)(C)C(=O)O)n2Cc1ccc(Cl)cc1`, the inhibition was 3.33%. With `COc1ccc(N2C(=O)CC(Sc3n[nH]c(-c4ccc(C)cc4)n3)C2=O)cc1` (centres undefined) the figure was 54% (active); with `CC(C)CC(=O)NC(=S)Nc1cc(C(=O)O)ccc1Cl`, -4.57%; with `Cc1cc2cc(CNC(=O)c3ccc(S(=O)(=O)N4CCOCC4)cc3)ccc2[nH]1`, 7.18%. With `CCn1c(=O)c(=O)n(CC)c2cc(S(=O)(=O)N3CCc4ccccc43)ccc21` the figure was 14.7%; with `CS(=O)(=O)N(CC(=O)Nc1ccc(Cl)c(Cl)c1)C1CCCCC1`, 27.6%; with `CC1CC(=S)Nc2ccccc2N1Cc1ccccc1` (centres undefined), 46.2% (active). The figure for `CCCCN(CC)C(=O)CN(C)S(=O)(=O)c1cccc2nsnc12` is -12.4%; for `C/C=N/NC(=O)CCCC(=O)N/N=C/C` it is 19.2%; for `COc1ccccc1-c1n[nH]c2c1[C@H](C)CC[C@H]2C(C)C` it is 56% (active). Take `CCOC(=O)C1CCCN(C(=O)c2ccc(CS(=O)(=O)c3ccc(Br)cc3)o2)C1` (centres undefined): the inhibition is 4.19%. The figure for `Cc1cccc(NC(=O)c2ccc([N+](=O)[O-])o2)c1` is 60.3% (active).

For `COc1ccc(CN2CCCC(C(=O)N3CCCCC3)C2)cc1` (centres undefined), the inhibition is -13%. On to `Cc1onc(C(=O)NCc2ccc(F)cc2)c1[N+](=O)[O-]`, for which the inhibition was -0.126%. Regarding `Cc1cccc(NC(=O)CN2CCN(C(=O)C3CCN(C(=O)/C=C/c4ccccc4)CC3)CC2)c1C`, the inhibition was 8.87%. As for `Cn1c(Nc2ccccc2)cc(=O)n(C)c1=O`, the inhibition is 0.045%. With `C=CCN(C(=O)Cn1ncc2c1-c1cc(C)ccc1OC2)c1ccccc1` the figure was 16.6%.

Turning to `N/C(=N\OC(=O)CCc1ccccc1)c1cccnc1`, the inhibition was -2.8%. For the compound `CC(C)(C)N(CC#CCC(O)(c1ccccc1)C1CCCC1)CCO` (centres undefined), the inhibition is 0.266%.

Regarding `O=C(Nc1cccc(S(=O)(=O)N2CCCC2)c1)c1cncc(Br)c1`, the inhibition is 97% (active). The figure for `COc1ccc(NC(=O)c2ccc(C#CC(C)(C)O)cc2)cc1` is 12%.

On to `Cc1ccc(S(=O)(=O)/N=C(/NC(=S)Nc2c(C)n(C)n(-c3ccccc3)c2=O)c2ccccc2)cc1`, for which the inhibition is 2.05%. Consider `CCc1ccccc1NC1c2ccccc2C(=O)N1c1cccnc1` (centres undefined), for which the inhibition is -1.26%. The figure for `O=C(CCN1CCN(c2ccccc2)CC1)NNC(=S)Nc1ccccc1` is 1.6%; for `Cc1ccc2nc(N3CCN(C(=O)c4ccco4)CC3)sc2c1` it is -6.8%. With `CC(=O)Nc1cccc(OCC(=O)/C=C2\N(C)c3ccccc3C2(C)C)c1` the figure was 14.8%; with `CCOCCCNC(=O)c1cn(CC(C)C)c(=O)c2c1c1ccccc1n2C`, 3.76%; with `CC1CCC2CCCCC2N1C(=O)c1cc([N+](=O)[O-])cc([N+](=O)[O-])c1` (centres undefined), 40.2% (active). Turning to `CCCC(=O)n1nc(NCc2ccc(OC)cc2)nc1NCc1ccc(OC)cc1`, the inhibition is -4.33%. The figure for `O=C(Nc1ccc(Cl)c(Cl)c1)N1CC=C(c2ccccc2)CC1` is 48.1% (active); for `CN(C)CCc1c[nH]c2ccc(Cn3cncn3)cc12` it is 5.24%. Turning to `CN1CCN(c2ccccc2NC(=O)COc2ccc(C3CCCCC3)cc2)CC1`, the inhibition was 40.4% (active).

In the case of `CC(=O)C1=C(O)C(=O)N(c2cccnc2)C1c1ccc([N+](=O)[O-])cc1` (centres undefined), the inhibition was -3.83%.

Turning to `O=C(CN1CCN(C(=O)C2CCCO2)CC1)Nc1c(Cl)cccc1Cl` (centres undefined), the inhibition is -3.56%. The figure for `COc1cc(NC(=O)c2ccc3c(c2)OCO3)ccc1NC(=O)c1cccs1` is 11%; for `Cc1csc(NC(=S)Nc2cccc(Cl)c2)n1` it is 45.7% (active); for `Cc1ccsc1C(=O)N[C@@H](C)c1nnc2ccccn12` it is 0.47%.

Regarding `Cc1ccc(-c2nn(C(C)(C)C)c3ncnc(N)c23)cc1`, the inhibition was 46.3% (active). The figure for `COc1ccccc1Nc1nc(N)nc(CSC(=S)N2CCOCC2)n1` is 31.8%.

For the compound `CN(C)CCCN(C(=O)c1ccc(S(=O)(=O)N2CCCc3ccccc32)cc1)c1nc2ccc(F)cc2s1`, the inhibition is 40.9% (active). The figure for `CC(C)NC(=O)N1CCN(c2ccncc2S(=O)(=O)N2CCCCC2)CC1` is -2.83%; for `COC(=O)CN1C(=O)C(C)(C)Oc2ccc(C(=O)Nc3cccc(OC)c3)cc21` it is -1.11%. With `O=C(CNC(=O)c1cccnc1)N/N=C/c1cc(Br)c(O)c(Br)c1` the figure was -19.5%; with `Cn1c(=O)oc2cc(S(=O)(=O)NCCC(=O)NCc3ccccc3Cl)ccc21`, 6.26%. With `CCOC(=O)C(=Cc1ccccc1OC)C(=O)OCC` the figure was 49% (active); with `O=C1Cc2cc(S(=O)(=O)Nc3cccc(F)c3)ccc2N1`, -1.95%. Regarding `CCc1cc(C(=O)c2ccc(OC)cc2)c(NC(=O)CN2CCN(C)CC2)s1`, the inhibition is 14.6%. With `COc1ccc(NC(=O)ON=C2c3ccccc3-c3ccccc32)cc1` the figure was 8.51%; with `Fc1ccc(/C=N/n2c(COc3ccccc3)n[nH]c2=S)cc1`, 40.9% (active). On to `Cc1ccc(-c2cn3cc(C)ccc3n2)cc1`, for which the inhibition was 65% (active). For `CC(=O)c1ccc(OC(=O)N2CCOCC2)cc1`, the inhibition was 9.97%. Consider `CC1=C(C(N)=O)C(c2ccc(Br)cc2)n2ncnc2N1` (centres undefined), for which the inhibition was -4.88%.

Take `CC(C)CCNC(=O)C1CCC(CNc2c(N3CCC(C)CC3)c(=O)c2=O)CC1` (centres undefined): the inhibition is 2.16%. With `CCC1C/C(=C/c2cccs2)C(=O)/C(=C/c2cccs2)C1` (centres undefined), the inhibition was 8.85%.

Regarding `COCCn1c(=O)[nH]c(=O)c2cc(C(=O)c3cc(OC)ccc3O)cnc21`, the inhibition is -1.14%. The figure for `C=C1C2C[C@H](O)C(C)(C)[C@@]2(O)[C@H](O)C[C@]23C[C@@](C)(O)[C@H](CC[C@H]12)[C@H]3O` (some centres undefined) is -10.5%; for `CCSc1ccccc1C(=O)NCc1ccc(OC)cc1` it is -1.39%. With `Oc1ccc(-c2cccc(-c3ccc(O)cc3)c2)cc1` the figure was -32.3%; with `Cc1cccc(NC(=O)CN2CCN(CC(=O)NCC3(N4CCCCC4)CCCCC3)CC2)c1C`, -26%. With `COc1ccc(/C=C(\C#N)C(=O)ONC2=NCCCCC2)cc1` the figure was 48.5% (active); with `O=C(NCc1ccco1)c1ccc(Cn2c(=O)c3sccc3n(Cc3ccc(F)cc3)c2=O)cc1`, 2.56%; with `O=C(OCC(=O)N1CCN(c2ccccc2)CC1)c1ccc([N+](=O)[O-])s1`, -16.2%.

As for `COC(=O)c1ccc(CNC(=O)c2ccc(S(=O)(=O)N3CCCCCC3)cc2)cc1`, the inhibition was -4.47%.

For the compound `Cc1ccc(-c2noc(CSc3nnc(-c4ccncc4)n3-c3ccc(F)cc3)n2)cc1`, the inhibition is 46.2% (active). Consider `CC1(C)NC(=O)N(CCCCSc2ccc(Cl)cc2)C1=O`, for which the inhibition was -13.6%. Turning to `C=C(C)c1cccc(C(C)(C)NC(=O)N2CCN(c3ncccn3)CC2)c1`, the inhibition was 3.72%. On to `CN(C(=O)c1ccccn1)c1nnc(-c2ccccn2)s1`, for which the inhibition is 1.41%.
